Shown are actives, neighbours in structure and some others; about 3.4% of the full set was active somewhere.
FBW7 act – FBW7 E3 ligase activators, primary screen, biochemical, AlphaScreen, human | F-box/WD repeat-containing protein 7 (Homo sapiens), Q969H0 | AlphaScreen FBW7–phospho-cyclin E peptide binding, activator screen | normalized activity (activation), % at 26.1 µM | AID 1259310, 2017 | 650,000 tested, 0.13% active; in the data active = normalized activity above about 1.9%;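 also: purified mutant Fbw7 with reduced substrate affinity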
Target sequence (Q969H0 whole entry, looked up): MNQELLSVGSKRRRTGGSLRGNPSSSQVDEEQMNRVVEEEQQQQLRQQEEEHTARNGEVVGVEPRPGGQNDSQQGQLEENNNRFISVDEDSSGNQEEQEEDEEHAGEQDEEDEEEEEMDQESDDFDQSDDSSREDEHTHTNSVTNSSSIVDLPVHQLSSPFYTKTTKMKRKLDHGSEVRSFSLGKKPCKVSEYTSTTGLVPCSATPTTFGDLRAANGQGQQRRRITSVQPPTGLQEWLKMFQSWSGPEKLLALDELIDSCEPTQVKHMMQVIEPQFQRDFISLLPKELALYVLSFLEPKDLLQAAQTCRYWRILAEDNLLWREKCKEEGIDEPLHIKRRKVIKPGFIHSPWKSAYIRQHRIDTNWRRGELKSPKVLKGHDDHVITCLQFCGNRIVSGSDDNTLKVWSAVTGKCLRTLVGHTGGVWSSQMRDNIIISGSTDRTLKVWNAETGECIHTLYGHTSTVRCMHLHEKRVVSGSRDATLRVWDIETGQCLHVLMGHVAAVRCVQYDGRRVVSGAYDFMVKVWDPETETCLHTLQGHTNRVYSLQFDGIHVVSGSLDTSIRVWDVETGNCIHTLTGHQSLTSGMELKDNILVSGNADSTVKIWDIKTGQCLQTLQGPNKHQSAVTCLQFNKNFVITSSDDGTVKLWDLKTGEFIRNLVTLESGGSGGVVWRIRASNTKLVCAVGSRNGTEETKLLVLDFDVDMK
TEAD-YAP block – TEAD-YAP interaction inhibition, primary screen, TEAD-YAP interaction inhibitor project, luminescence, HEK-TIYL cells | TEAD-Gal4/YAP UAS-luciferase luminescence | inhibition, % at 9.12 µM | 640,000 tested, 1.4% active | AID 1259422, 2018; in the data active = inhibition above about 32%;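 also: 0% = median of test compound wells and 100% = reference inhibitor wells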
GPR151 activ – activators of human GPR151, primary screen, cell-based, PathHunter beta-arrestin, luminescence. AID 1508602, 2020. PathHunter beta-arrestin GPR151 cells. activation, % at 11.2 µM. 650,000 tested, 1% active; in the data active = activation above about 4.9%;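 also: 0% = median of compound wells and 100% = cells with positive control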
MITF primary – MITF inhibitors, primary screen, biochemical, AlphaScreen, human; 650,000 tested, 0.91% active; AlphaScreen MITF homodimerization, bead proximity signal; inhibition, % at 2.6 µM; in the data active = inhibition above about 50%;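 also: 0% = vehicle wells with protein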
GPR151 confirm – GPR151 activators, triplicate retest, confirmation, cell-based, PathHunter beta-arrestin, luminescence | GPR151 PathHunter beta-arrestin cells, 90 min; % of EA-reagent control over plate median | 6,700 tested, under 10 active | shares compounds with GPR151 activ | activation, % at 11.2 µM;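 active = mean percent activation across replicates above the confirmation screen cutoff of 4.91%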
GPR119 ag – GPR119 activators in beta-arrestin cells, counter-screen for GPR151 activator project, cell-based, PathHunter beta-arrestin, luminescence, triplicate; AID 1508611, 2020; activation, % at 11.2 µM; shares compounds with GPR151 activ; 90 min; 0 = compound-well median, 100 = enzyme-acceptor control; 6,700 tested, 0.3% active;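 active = mean percent activation in the counterscreen above 29.09%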;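 also: counterscreen on off-target GPR119 to flag nonselective hits from the GPR151 activator screen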
An asterisk follows results filed as active; nt = not tested or not shown; ! = not active in a repeat.

SMILES	FBW7 act	TEAD-YAP block	GPR151 activ	MITF primary	GPR151 confirm	GPR119 ag
Cc1cc2nc3s/c(=C\c4ccc(-c5ccccc5[N+](=O)[O-])o4)c(=O)n3c2cc1C	0	4	-1	7	nt	nt
O=C1c2ccncc2C(=O)N1c1ccc(F)cc1	0	-9	5.9*	-8	0	-9
COc1cc(/C=N/Nc2ccc3nnc(C)n3n2)ccc1O	0	1	8.9*	24	0	11
CC1(C)NC(=O)N(CCOCCOc2ccc3ccccc3c2Br)C1=O	0	-32	5.5*	-5	0	-10
Fc1cccc(CSc2nc(Nc3ccc4c(c3)OCO4)c3ccccc3n2)c1	0	3	5.0*	-2	1	7
Cc1c(C(=O)N2CCC(Cc3ccccc3)CC2)sc2ncn(CC(=O)N3CCOCC3)c(=O)c12	1	-23	-1	14	nt	nt
Cc1ccc(C2=NS(=O)(=O)N(C)C(C(=O)NCc3ccccn3)=C2)cc1	0	6	6.9*	12	0	-9
O=C(Cc1ccccc1)Nc1cnn(-c2cccc(C(=O)Nc3ccc(Cn4ccnc4)cc3)c2)c1	0	3	0	-4	nt	nt
O=C(N/N=C/C1CC2CCC1C2)c1ccc([N+](=O)[O-])cc1 (centres undefined)	0	10	-1	14	nt	nt
CCOc1ccc(C2=C/C(=C\c3cccs3)C(=O)O2)cc1	0	-18	0	-1	nt	nt
Cc1ccccc1NC(=O)C1CCC(C)(C(=O)O)C1(C)C (centres undefined)	0	-4	5.1*	2	-1	-10
COCCCN1C(=O)c2ccc(C(=O)Oc3ccc(C(C)(C)C)cc3)cc2C1=O	1	3	5.2*	8	1	-3
COCCN(CCOC)S(=O)(=O)c1ccc(C(=O)Nc2nc(-c3ccncc3)cs2)cc1	0	-3	8.8*	-9	1	13
Cc1cc(NS(=O)(=O)c2ccccc2[N+](=O)[O-])ccc1O	0	-6	-1	5	nt	nt
Cc1cccc(/C=N\NC(=O)c2ccccc2Cl)c1O	0	-61	1	-2	nt	nt
O=C(CCC(=O)c1ccc(Oc2ccccc2)cc1)Nc1cccnc1	0	4	6.8*	-25	-1	5
CC(C)N(CCNC(=O)c1cccc(-c2ccccc2)n1)C(C)C	0	3	-1	15	nt	nt
CC(N)C(=O)Nc1ccccc1-c1ccccc1 (centres undefined)	0	2	0	7	nt	nt
CC1(C)NC(=O)N(CCOc2ccc(OCc3ccccc3)cc2)C1=O	0	-1	7.2*	6	0	-17
COc1ccc(OC)c([C@@H]2Nc3ccc(C(=O)O)cc3[C@@H]3C=CC[C@@H]32)c1	0	-7	-1	31	nt	nt
COc1cc(/C=N/NC(=O)CC2C(=O)NN=C2C)cc(OC)c1OC(C)=O (centres undefined)	0	2	1	0	nt	nt
COc1ccccc1Cn1c(SCc2ccncc2)nc2ccccc2c1=O	0	-8	-1	2	nt	nt
CCOCCCNC(=O)C(NC(=O)C1CCC(=O)N1)c1ccccc1 (centres undefined)	0	-2	5.6*	-12	0	16
CC1CCN(CCNC(=O)c2ccc(-n3c(=S)[nH]c4ccccc4c3=O)cc2)CC1	0	0	0	-8	nt	nt
CCOC(=O)C1CCCN(C(=O)c2cc(S(=O)(=O)N3CCOCC3)cn2C)C1 (centres undefined)	0	-1	9.2*	5	0	3
SMILES	FBW7 act	TEAD-YAP block	GPR151 activ	MITF primary	GPR151 confirm	GPR119 ag
CN1CCN(C(=O)c2c(NC(=O)c3ccccc3)sc3c2CCC(C(C)(C)C)C3)CC1 (centres undefined)	0	-1	-1	-10	nt	nt
CCOC(=O)C1=C(C)N=c2s/c(=C/c3ccc(-c4ccc(C(=O)OCC)cc4)o3)c(=O)n2C1c1ccc(N(C)C)cc1 (centres undefined)	0	-23	0	3	nt	nt
COc1cc(C2Nc3ccccc3NC3=C2C(=O)CC(c2ccccc2Cl)C3)cc(OC)c1OC (centres undefined)	0	-1	5.6*	16	0	-3
C/C(=C\c1ccco1)CN1CCc2nnc(CNC(=O)CCc3cccnc3)n2CC1	0	-1	-2	18	nt	nt
COc1ccccc1NC(=O)C1CC(=O)OC1(C)C (centres undefined)	1	1	0	3	nt	nt
C=CCn1c(SCCc2ccccc2)nc2sc3c(c2c1=O)CCCC3	0	7	0	-6	nt	nt
COc1ccc(C2C(C#N)=C(N)Oc3c2c(C)nn3-c2ccccc2)cc1OC (centres undefined)	0	-2	1	1	nt	nt
Cc1ccc(CC(=O)O/N=C(\N)Cc2cccc3ccccc23)cc1	0	10	5.5*	7	0	-4
CC1CCCC(C)N1CC(O)COc1ccc(N)cc1 (centres undefined)	0	7	4.9*	-2	0	-5
CC(C)C[C@H]1C(=O)N2CCN(Cc3cnn(-c4ccccc4Cl)c3)C[C@@H]2C(=O)N1C	0	-16	5.8*	-5	0	4
c1nc(NC2CC2)c2[nH]c(N3CCOCC3)nc2n1	0	4	5.0*	9	-1	1
O=C1NC(=O)C(=Cc2ccc(OCc3ccccc3)c(C(=O)O)c2)C(=O)N1	-1	7	5.6*	11	0	-1
Cc1cnc(N2CCC(N3CCOCC3)CC2)nc1N	0	-2	0	12	nt	nt
Cc1nnc(SCc2cc(=O)n3[nH]cnc3n2)s1	0	11	5.7*	14	-1	-5
Cc1nn(C)c(C)c1-c1cncc(C(=O)NC2CCN(Cc3ccccc3)CC2)c1	0	2	5.5*	-7	1	-2
O=C(NC1CCC(NC(=O)c2cccc(F)c2)CC1)c1cccc(F)c1 (centres undefined)	0	4	9.4*	-1	0	-5
CCC(C)C(=O)N1CCC(C(=O)Nc2ccc(-c3nc4ccccc4o3)cc2)CC1 (centres undefined)	0	-7	1	-9	nt	nt
CCOC(=O)c1c(C)[nH]c(NC(=O)Nc2ccc(OCC)cc2)c1C	0	3	6.0*	-6	1	4
Cc1nc(C)c(C(=O)NC2(c3ccc4c(c3)OCO4)CCCC2)s1	0	1	0	10	nt	nt
CCOC(=O)Cn1c(=NC(=O)c2cc(=O)c3ccccc3o2)sc2cc(F)ccc21	0	1	5.1*	-3	0	3

Screening data deposited in PubChem by The Scripps Research Institute Molecular Screening Center.
